Assay results from PubChem BioAssay (NCI).
About 83,000 compounds went through this panel and 20% of them were active in at least one assay; those are over-represented in the sample as a whole.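 Cell lines were cultured in 96-well plates, exposed to a single compound concentration, and assessed for percent growth 48 hours later.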 Values without a mark were called inactive. The source made the active and inactive calls. The calls were made as follows: active = growth percent below 10; inactive = the rest.

tested on: RXF 393 renal; test: NCI-60 one-dose screen, 48 h (100 = growth as untreated, 0 = no growth, -100 = all killed); settings: 10 µM unless noted

Structure (SMILES)	growth
CN1c2ccccc2Sc2cc(/C=N/Nc3ccnc4cc(Cl)ccc34)ccc21	82.2%
NS(=O)(=O)c1ccc(CCn2c(-c3ccc(C(=O)O)cc3)nc(-c3ccccc3)c2-c2ccccc2)cc1	104%
CCCc1cc2cc(-n3nc(CC)c4c3CC(C)(C)CC4=O)cc(NC3CCC(O)CC3)c2c(=O)[nH]1 (stereo not drawn)	-15.8% (active)
O=S(=O)(NCCCNc1nccc(-c2[nH]c(-c3ccccc3)nc2-c2ccc(F)c(O)c2)n1)c1cccc(F)c1	100%
CCCCCCNC(=O)Oc1ccc(/C(=C(/C)c2ccc(OC)cc2)c2ccc(OCCN3CCCCCC3)cc2)cc1	-8.34% (active)
CCOC(=O)Nc1ccc2c(ccn2C(=O)c2cccc(F)c2)c1	19.3%
O=C(CCCCCCNC(=O)C(O)(O)C(F)(F)F)Nc1ccc(Cl)cc1	-23.7% (active)
CCS(=O)(=O)Nc1ccc(C(=O)CC2(O)C(=O)Nc3ccccc32)cc1 (stereo not drawn)	115%
COc1cccc(N2CCN(C3=C(Cl)C(=O)c4ncccc4C3=O)CC2)c1	64.5%
Nn1c(=O)n(-c2cccc(C(F)(F)F)c2)c(=O)c2cc(-c3ccc(F)cc3F)ccc21	3.65% (active)
CC(=O)N1N=C(c2cc3ccccc3oc2=O)CC1c1cn(-c2ccccc2)nc1-c1ccc(C)cc1 (stereo not drawn)	98.8%
NS(=O)(=O)c1cccc(Nc2nc(SCC(=O)c3ccc(Cl)cc3)nc3c2CCC3)c1	82.2%
O=C(CCCCCCNC(=O)c1csc(Br)n1)NO	3.36% (active)
